Source: ChEMBL document CHEMBL3988442, “University of Dundee, Small-Polar-MMV Screening Library” (2021)
About 960 (1.5%) of roughly 66,000 compounds showed an effect of 50% or more. The entries come from a sample that favours strong results as a whole.

Test system: Trypanosoma brucei
Experiment: Trypanosoma brucei 72 hour study
Format: functional, organism-based
Parameters: scale not given: in the data most compounds retested in dose-response had high values

CCCN(CCC)c1ncc(S(=O)(=O)c2ccc(C)cc2)c(N)n1
Percent Effect (30.3 µM, […]): 0.2073%

CC(C)NC(=O)C1CN(Cc2ccc(F)cc2)CC12CCOCC2.O=C(O)C(F)(F)F (stereo not drawn)
Percent Effect (30 µM, 30.03 µM): -12.09%

CCC(C)(COc1ncccc1Cl)NCC(=O)NCC(C)C (stereo not drawn)
Percent Effect (30 µM, 30.03 µM): -31.89%

CCC1=N[C@@]2(CC[C@@H]3CN(CC4CC4)C[C@@H]32)C(=O)N1CC1CC1.O=C(O)C(F)(F)F
Percent Effect (30 µM, 30.03 µM): -23.62%

COc1ccnc(N2CCCN(C(=O)Cc3ccc(C)s3)CC2)n1
Percent Effect (10 µM): -47.83%

Cc1cccc(CNC2CC3(CCN(CCO)CC3)c3ccccc32)n1.O=C(O)C(F)(F)F.O=C(O)C(F)(F)F (stereo not drawn)
Percent Effect (30.3 µM, […]): 13.54%

Cn1ncc2c1C(COCC1CC1)CN(C(=O)c1cscn1)C2.O=C(O)C(F)(F)F (stereo not drawn)
Percent Effect (30 µM, 30.03 µM): 21.88%

Cn1cc(CN2CCn3cc(CNC(=O)c4cccn4C)nc3C2)cn1.O=C(O)C(F)(F)F
Percent Effect (30 µM, 30.03 µM): 21.81%

N#Cc1cccnc1N1CCC(C2CCCCCN2C(N)=O)CC1 (stereo not drawn)
Percent Effect (30.3 µM, […]): 5.33%

N#Cc1cccnc1N1CCC(C2CCCCCN2C(=O)C2CC2)CC1 (stereo not drawn)
Percent Effect (30.3 µM, […]): 53.48%

CC(=O)N1CCCCCC1C1CCN(c2ncccc2C#N)CC1 (stereo not drawn)
Percent Effect (30.3 µM, […]): 13.42%

Cn1cnnc1-c1ccnc(NCc2ccccc2)c1
Percent Effect (30.3 µM, […]): 5.527%

Cn1nccc1CN1CCOC(c2ccc(-c3cncnc3)cn2)C1 (stereo not drawn)
Percent Effect (30.3 µM, […]): 1.674%

Br.Cn1nccc1CN1CCOC(c2cccc(-c3cncnc3)n2)C1 (stereo not drawn)
Percent Effect (30.3 µM, […]): -1.234%

Cn1nccc1CN1CCOC(c2cccc(Nc3ccccn3)n2)C1 (stereo not drawn)
Percent Effect (30.3 µM, […]): 100.5%

NC(=O)c1cc(NC(=O)N2CCCCCC2)ccc1F
Percent Effect (30 µM, 30.03 µM): -43.72%

NC(=O)c1cc(NC(=O)N2CCOCC2)ccc1F
Percent Effect (30 µM, 30.03 µM): -9.926%

O=C(Nc1ccc(F)c(Br)c1)N1CCCC1
Percent Effect (30 µM, 30.03 µM): 97.43%

CC(C)CN1CCC2(C=C(C(=O)N(C)C)c3ccccc32)CC1.O=C(O)C(F)(F)F
Percent Effect (30.3 µM, […]): -83.33%

Cc1ccc(CN2CCn3cc(CNC(=O)c4cnn(C)c4)nc3C2)s1.O=C(O)C(F)(F)F
Percent Effect (30 µM, 30.03 µM): -34.09%

CC(C)C(=O)N1CCC2(CC1)COCCN2Cc1ccc(F)cc1.O=C(O)C(F)(F)F
Percent Effect (30 µM, 30.03 µM): 21.09%

Cc1cc2c(=O)n3c(nc2s1)CCN(Cc1cncn1C)CC3.Cl
Percent Effect (30.3 µM, […]): 6.762%

CCCNC(=O)CNc1cc(C#N)ccc1OCC
Percent Effect (30 µM, 30.03 µM): 58.39%

CCNC(=O)NC(=O)CNc1cc(C#N)ccc1OCC
Percent Effect (30.3 µM, […]): -6.445% | Percent Effect (10 mM, 10 mM as filed; unlikely as a test dose): -44.56%

CCOc1ccc(C#N)cc1NCC(=O)OC
Percent Effect (30.3 µM, […]): -4.293% | Percent Effect (10 mM, 10 mM as filed; unlikely as a test dose): -28.98%

CC(C)c1nc(CN(C)C(=O)c2ccc3c(c2)OCO3)cs1
Percent Effect (30 µM, 30.03 µM): 56.82%

CC(C)c1nc(CN(C)C(=O)C(O)c2ccc(Cl)cc2)cs1 (stereo not drawn)
Percent Effect (30 µM, 30.03 µM): 3.875%

CCN(CC)C(=O)Cc1csc(C(C)C)n1
Percent Effect (30 µM, 30.03 µM): -85.89%

CC(C)C[C@@H](N)C(=O)N(C)Cc1csc(C(C)C)n1
Percent Effect (30 µM, 30.03 µM): 100.6%

CC(C)c1nc(CN(C)C(=O)c2ccc3c(c2)OCC(=O)N3)cs1
Percent Effect (30 µM, 30.03 µM): 17.57%

CC(C)c1nc(CN(C)C(=O)[C@H](N)Cc2ccc(Cl)cc2)cs1
Percent Effect (30 µM, 30.03 µM): -3.528%

CC(C)c1nc(CN(C)C(=O)CCc2ccc3c(c2)OCO3)cs1
Percent Effect (30 µM, 30.03 µM): 12.36%

CNC(=O)CN(C)C(=O)Cc1csc(C(C)C)n1
Percent Effect (30 µM, 30.03 µM): 70.2%

CCN(CC(=O)NC)C(=O)Cc1csc(C(C)C)n1
Percent Effect (30 µM, 30.03 µM): -25.08%

Cc1cccc(CN2C(=O)CO[C@@H]3CN(C4CCOCC4)C[C@H]32)c1.O=C(O)C(F)(F)F
Percent Effect (30 µM, 30.03 µM): -46.8%

O=C(O)C(F)(F)F.O=C(c1ccco1)N1C[C@H]2CCCN(CC3CC3)[C@H]2C1
Percent Effect (30 µM, 30.03 µM): -18.48%

CCN(C)c1ncnc2c1CCN(Cc1ccc(F)cc1)CC2.O=C(O)C(F)(F)F.O=C(O)C(F)(F)F
Percent Effect (30 µM, 30.03 µM): 0%

CC(=O)N1CCOCC2(CN(Cc3ccc(C)o3)CCO2)C1.O=C(O)C(F)(F)F (stereo not drawn)
Percent Effect (30 µM, 30.03 µM): 0.2271%

COCCC1(CO)CCCN(CCCc2ccccc2)C1 (stereo not drawn)
Percent Effect (30 µM, 30.03 µM): -35.64%

COCCCC1(CO)CCCN(CCc2ccccc2)C1 (stereo not drawn)
Percent Effect (30 µM, 30.03 µM): 60.85%

COCCCC1(CO)CCCN(CCc2ccccn2)C1 (stereo not drawn)
Percent Effect (30 µM, 30.03 µM): -19.7%

COCCn1c(=O)n(C)c(=O)c2ccc(C3CCC(CN)CC3)nc21.Cl (stereo not drawn)
Percent Effect (30.3 µM, […]): 8.357%

COc1cccc(CNC(Cc2cccs2)c2nc(C)c(C)s2)c1OC.Cl (stereo not drawn)
Percent Effect (30.3 µM, […]): -32.09%

CCc1ccc2nc(C)cc(C(=O)N[C@@H]3CCCNC3)c2c1
Percent Effect (30 µM, 30.03 µM): 86.43%

CCc1ccc2nc(C)cc(C(=O)N[C@@H]3CNC[C@H]3O)c2c1
Percent Effect (30 µM, 30.03 µM): -69.69%

CCc1ccc2nc(C)cc(C(=O)NC[C@@H]3CCNC[C@H]3O)c2c1
Percent Effect (30 µM, 30.03 µM): -34.49%

CCS(=O)(=O)N1CCCC2(COCCN(c3ccccn3)C2)C1.O=C(O)C(F)(F)F (stereo not drawn)
Percent Effect (30 µM, 30.03 µM): -23.72%

Cc1nn(C)c(Cl)c1CNCc1cccnc1N1CCOCC1.Cl
Percent Effect (30 µM, 30.03 µM): 16.35%

COC(=O)Cn1c(C)cc(=O)c2cc(F)ccc21
Percent Effect (30.3 µM, […]): -56.52%

COCCn1cncc1CN1CCCC(C)(c2ccccc2)C1 (stereo not drawn)
Percent Effect (30 µM, 30.03 µM): -43.69%

CC1(c2ccccc2)CCCN(Cc2cncn2C2CC2)C1 (stereo not drawn)
Percent Effect (30 µM, 30.03 µM): -39.24%

CC1(c2ccccc2)CCCN(Cc2cncn2C2CCCC2)C1 (stereo not drawn)
Percent Effect (30 µM, 30.03 µM): 102.5%

Cn1ccc(C(=O)N2CCCCC2c2cc(CCO)[nH]n2)n1 (stereo not drawn)
Percent Effect (30.3 µM, […]): -16.55%

O=C(Cc1cccs1)N1C[C@H]2CN(CC3CCCO3)CC[C@H]2C1.O=C(O)C(F)(F)F (stereo partly drawn)
Percent Effect (30 µM, 30.03 µM): -6.249%

COC(=O)c1cc(C(=O)N2CCOC(C)(C)C2)n(-c2ccccc2)n1
Percent Effect (30.3 µM, […]): 6.059%

Cc1nc(C)n(CC2CCCN2CC(=O)NCCc2ccsc2)n1 (stereo not drawn)
Percent Effect (30 µM, 30.03 µM): -16.47%

CN1CCN(c2ccc(S(N)(=O)=O)cc2C#N)Cc2ccccc21
Percent Effect (30.3 µM, […]): -63.54%

CC[C@H](C)Nc1ncc(-c2ccn(C3CCN(C(C)=O)CC3)n2)cn1
Percent Effect (30.3 µM, […]): -5.339%

CC(=O)N1CCC(n2ccc(-c3cnc(NCC(C)C)nc3)n2)CC1
Percent Effect (30.3 µM, […]): 77.59%

CC(=O)N1CCC(n2ccc(-c3cnc(N4CCOCC4)nc3)n2)CC1
Percent Effect (30.3 µM, […]): 26%

CC(C)n1c(=O)nc2n1C(=O)N(c1ccc(Br)cc1)C2
Percent Effect (30 µM, 30.03 µM): -31.4%

N#Cc1cccc(CN2C[C@H](NC(=O)C3CC3)[C@H]3OCCC[C@H]32)c1.O=C(O)C(F)(F)F
Percent Effect (30.3 µM, […]): -35.12%

CC(=O)N1CCCC2(CCC(=O)N2Cc2cccnc2)C1.O=C(O)C(F)(F)F (stereo not drawn)
Percent Effect (30.3 µM, […]): 1.324%

COCCCN1Cc2cccc(NC(=O)c3ccccc3Cl)c2C1
Percent Effect (30 µM, 30.03 µM): 7.9%

COCCCN1Cc2cccc(NC(=O)c3cc(F)cc(F)c3)c2C1
Percent Effect (30 µM, 30.03 µM): 34.67%

COCCCN1Cc2cccc(NC(=O)c3cc(F)ccc3F)c2C1
Percent Effect (30 µM, 30.03 µM): 52.37%

CN1CCN(C2COC3(CCN(Cc4cccs4)CC3)C2)CC1.O=C(O)C(F)(F)F.O=C(O)C(F)(F)F (stereo not drawn)
Percent Effect (30.3 µM, […]): -470.3%

Cc1nc[nH]c1CN1C[C@@H]2CC[C@H](C1)N(C(=O)CCc1cccnc1)C2
Percent Effect (30 µM, 30.03 µM): -21.46%

Cc1nc(CN2CC3(CCN(c4cnccn4)C3)CC2=O)cs1.O=C(O)C(F)(F)F (stereo not drawn)
Percent Effect (30 µM, 30.03 µM): -45.32%

Cc1cnc(NC(=O)c2csc(NC3CCCC3)n2)s1
Percent Effect (30 µM, 30.03 µM): -9.891%

Cc1[nH]/c(=N\C(=O)c2csc(NC3CCCC3)n2)sc1C
Percent Effect (30 µM, 30.03 µM): 95.68%

Cc1[nH]/c(=N\C(=O)c2csc(NC3CC3)n2)sc1C
Percent Effect (30 µM, 30.03 µM): 66.57%

CCN(CC)C(=O)CCCNC(=O)c1csc(NC2CC2)n1
Percent Effect (30 µM, 30.03 µM): -27.48%

CC(=O)Nc1nc(C(=O)N2CCCC(c3cc(C)[nH]n3)C2)cs1 (stereo not drawn)
Percent Effect (30 µM, 30.03 µM): 16.48%

CC(C)(C)[S+]([O-])CCNC(=O)c1csc(NC2CC2)n1 (stereo not drawn)
Percent Effect (30 µM, 30.03 µM): -59.41%

O=C(O)C(F)(F)F.c1csc(CN2CCC3(CCOCC3COCC3CC3)CC2)n1 (stereo not drawn)
Percent Effect (30.3 µM, […]): -46.34%

C=C(C)CN1CCC(NC(=O)Nc2ccc(F)c(C(=O)NC)c2)CC1
Percent Effect (30.3 µM, […]): -0.7134%

CC[C@@H]1N(Cc2ccc(F)cc2)CCC[C@]12CCC(=O)N2C.O=C(O)C(F)(F)F
Percent Effect (30.3 µM, […]): -14.8%

O=C(O)C(F)(F)F.O=C(c1ccco1)N1CCC2(CCCN(c3ncccn3)C2)C1 (stereo not drawn)
Percent Effect (30.3 µM, […]): -37.47%

CC(=O)Nc1nc2c(s1)C1(CCN(C)CC1)Nc1ccccc1S2
Percent Effect (30.3 µM, […]): 83.23%

CC(=O)Nc1nc2c(s1)C(C)(C)Nc1ccccc1S2
Percent Effect (30.3 µM, […]): -17.63%

CC(=O)Nc1nc2c(s1)C1(CCCC1)Nc1ccccc1S2
Percent Effect (30.3 µM, […]): -6.174%

O=c1c(CN2CCOCC2)coc(O)c1CN1CCOCC1
Percent Effect (30 µM, 30.03 µM): -17.25%

CN1CCN(c2ncc3c(=O)n(-c4cccc(F)c4)c(=O)[nH]c3n2)CC1
Percent Effect (30 µM, 30.03 µM): 11.72%

NC(CC1CCCC1)c1ccc(Oc2ccccc2)cc1 (stereo not drawn)
Percent Effect (30 µM, 30.03 µM): 101.8%

Cl.NC(CC1CCCC1)c1ccccc1 (stereo not drawn)
Percent Effect (30 µM, 30.03 µM): -30.59%

OC(CN1CCN(CC2CCCCC2)CC1)c1ccccc1 (stereo not drawn)
Percent Effect (30 µM, 30.03 µM): -15.73%

COc1ccc(CN(Cc2cnc(N)nc2)CC2CCCO2)c(OC)c1.O=C(O)CC(O)(CC(=O)O)C(=O)O (stereo not drawn)
Percent Effect (30.3 µM, […]): 5.653%

CCc1nc2n(n1)CC(Nc1cc(C)nc3ncnn13)CC2 (stereo not drawn)
Percent Effect (30 µM, 30.03 µM): -89.04%

CCCc1cc(NC2CCc3ncnn3C2)n2ncnc2n1 (stereo not drawn)
Percent Effect (30 µM, 30.03 µM): 104.4%

Cc1nc2n(n1)CC(Nc1cc(C(F)(F)F)nc3ncnn13)CC2 (stereo not drawn)
Percent Effect (30 µM, 30.03 µM): 53.11%

CCCc1cc(NC2CCc3nc(C)nn3C2)n2ncnc2n1 (stereo not drawn)
Percent Effect (30 µM, 30.03 µM): -21.48%

CCCc1cc(NC2CCc3nc(CC)nn3C2)n2ncnc2n1 (stereo not drawn)
Percent Effect (30 µM, 30.03 µM): -33.56%

Cc1cc(NC2CCc3nc(C)nn3C2)n2ncnc2n1 (stereo not drawn)
Percent Effect (30 µM, 30.03 µM): -21.45%

O=C(NC1CC1)[C@H]1C[C@H]2OCC[C@H]2N(Cc2ccc3ccccc3n2)C1.O=C(O)C(F)(F)F.O=C(O)C(F)(F)F
Percent Effect (30.3 µM, […]): -259.7%

COC(=O)CCN(C)Cc1cc(Br)cs1
Percent Effect (30 µM, 30.03 µM): -12.73%
